PubChem BioAssay (NCATS)
Where “and” joins values, the source holds several entries; their conditions need not be identical. Equal values may be shown once. Inconclusive results are not listed. Calls of active or inactive are those of the source. The call rests on the fitted dose curve; in most records, active means well fitted inhibition curve with a large enough effect; inconclusive means small, poorly fitted or top-dose-only effect; inactive means flat fitted curve, though single readings scatter.

Tests used:
CRL-7250 [1] = assay: Cytotoxic Profiling of Annotated Libraries Using Quantitative High-Throughput Screening (AID 1296008); details: Five cell lines viability, CellTiter-Glo ATP luminescence, 48-72 h; max response: stronger effect = lower value; on max response: on the % scale 0 is the no-effect control and ±100 the full control effect
Summary of the method: (§1)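 Compounds were pin-transferred onto cells and incubated 48 or 72 hr at 37 degree Celsius, 95% humidity. CellTiter-Glo was added, plates sat 10 min at room temperature, then ATP-coupled luminescence was imaged as the viability read-out.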

HEK293 = assay: as above; details: Five cell lines viability, CellTiter-Glo ATP luminescence, 48-72 h; max response: stronger effect = lower value
Summary of the method: as §1

HaCat [2] = assay: as above; details: Five cell lines viability, CellTiter-Glo ATP luminescence, 48-72 h; max response: stronger effect = lower value
Summary of the method: as §1

KB-3-1 = assay: as above; details: Five cell lines viability, CellTiter-Glo ATP luminescence, 48-72 h; max response: stronger effect = lower value
Summary of the method: as §1

NIH3T3 = assay: as above; details: Five cell lines viability, CellTiter-Glo ATP luminescence, 48-72 h; max response: stronger effect = lower value
Summary of the method: as §1

CRL-7250 [3] = assay: qHTS assay to identify novel small-molecules to repurpose for Merkel cell carcinoma treatment (AID 1296009); details: MCC and control cell lines, CellTiter-Glo viability, 72 h; series mostly up to 44.8 µM
Summary of the method: (§2)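 Viability readout: ATP luminescence (CellTiter-Glo) after 72 hr drug exposure at 37 degree celsius. Dose-response format was 8 points for NPC and 11 points for MIPE; data normalized to in-plate controls.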

HACAT [4] = assay: as above; details: MCC and control cell lines, CellTiter-Glo viability, 72 h; at 44.8 µM (top of the series) unless noted
Summary of the method: as §2

HEK293T = assay: as above; details: MCC and control cell lines, CellTiter-Glo viability, 72 h; at 44.8 µM (top of the series)
Summary of the method: as §2

MCC-13 = assay: as above; details: MCC and control cell lines, CellTiter-Glo viability, 72 h; series mostly up to 46 µM
Summary of the method: as §2

MCC-26 = assay: as above; details: MCC and control cell lines, CellTiter-Glo viability, 72 h; series mostly up to 46 µM
Summary of the method: as §2

MKL-1 = assay: as above; details: MCC and control cell lines, CellTiter-Glo viability, 72 h; series mostly up to 46 µM
Summary of the method: as §2

MKL-2 = assay: as above; details: MCC and control cell lines, CellTiter-Glo viability, 72 h; series mostly up to 46 µM
Summary of the method: as §2

PC15 = assay: qHTS profiling for inhibitors of Plasmodium falciparum proliferation (AID 504749);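 further: 0% = DMSO vehicle and full inhibition = artemisinin control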; details: P. falciparum in erythrocytes, SYBR Green DNA, 72 h; series mostly up to 28.7 µM
Summary of the method: (§3)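 Quantitative HTS: compounds pinned into medium, infected erythrocytes added (0.3% parasitemia, 2.5% hematocrit), 72 h culture at 37 C under 5% CO2. Saponin/Triton lysis with SYBR Green I, overnight RT, then fluorescence read.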

PC26 = assay: as above; details: P. falciparum in erythrocytes, SYBR Green DNA, 72 h; series mostly up to 28.7 µM
Summary of the method: as §3

PC49 = assay: as above; details: P. falciparum in erythrocytes, SYBR Green DNA, 72 h; series mostly up to 28.7 µM
Summary of the method: as §3

SC27B = assay: as above; details: P. falciparum in erythrocytes, SYBR Green DNA, 72 h; series mostly up to 28.7 µM
Summary of the method: as §3

TAB109 = assay: as above; details: P. falciparum in erythrocytes, SYBR Green DNA, 72 h; series mostly up to 28.7 µM
Summary of the method: as §3

TAB113 = assay: as above; details: P. falciparum in erythrocytes, SYBR Green DNA, 72 h; series mostly up to 28.7 µM
Summary of the method: as §3

TAB165 = assay: as above; details: P. falciparum in erythrocytes, SYBR Green DNA, 72 h; series mostly up to 28.7 µM
Summary of the method: as §3

W2 = assay: as above; details: P. falciparum in erythrocytes, SYBR Green DNA, 72 h; series mostly up to 28.7 µM
Summary of the method: as §3
Further: nearly all actives have a fitted effect of over 60% in size.

CNC(=O)c1ccc(N2C(=S)N(c3ccc(C#N)c(C(F)(F)F)c3)C(=O)C23CCC3)cc1F
inactive: outcome (CRL-7250 [1]) | max response (HEK293) -7.61% | outcome (HEK293) | outcome (HaCat [2]) | max response (KB-3-1) 0.285% and 2.98% | max response (NIH3T3) 3.77% and -4.83% | outcome (CRL-7250 [3]) | outcome (HACAT [4]) | outcome (HEK293T) | Potency (MCC-13) | Potency (MCC-26) | Potency (MKL-1) | Potency (MKL-2)

CC1NCCOC1c1ccccc1 (configuration not stated)
inactive: Potency (PC15) | Potency (PC26) | Potency (PC49) | Potency (SC27B) | Potency (TAB109) | Potency (TAB113) | Potency (TAB165) | max response (CRL-7250 [1]) 1.98% | outcome (HEK293) | outcome (HaCat [2]) | max response (KB-3-1) -11.6% | max response (NIH3T3) 1.83% | outcome (HACAT [4]) | outcome (HEK293T) | Potency (MCC-13) | Potency (MCC-26) | Potency (MKL-1) | Potency (MKL-2)

Cc1cccc(C)c1NC(=O)CN1CCCC1=O
inactive: max response (CRL-7250 [1]) 0.285% and 2.07% | max response (HEK293) 2.15% | outcome (HEK293) | max response (HaCat [2]) 3.48% and 0.767% | max response (KB-3-1) -16.8% and -6.89% | max response (NIH3T3) 1.47% and -1.95% | outcome (HEK293T) | Potency (MCC-13) | Potency (MKL-1) | Potency (MKL-2)

Cn1c(CCCC(=O)O)nc2cc(N(CCCl)CCCl)ccc21
inactive: Potency (PC15) | Potency (PC26) | Potency (PC49) | Potency (SC27B) | Potency (TAB113) | Potency (TAB165) | max response (CRL-7250 [1]) 3.94% | outcome (CRL-7250 [1]) | max response (HEK293) 1.54% | outcome (HEK293) | max response (HaCat [2]) -5.87% and -9.93% | max response (KB-3-1) 3.92% and 3.13% | max response (NIH3T3) -2.08% and -18.1% | outcome (CRL-7250 [3]) | outcome (HEK293T) | Potency (MCC-13) | Potency (MCC-26) | Potency (MKL-1)

CN1C(=S)CN=C(c2ccccc2)c2cc(Cl)ccc21
inactive: Potency (PC15) | Potency (PC26) | Potency (PC49) | Potency (SC27B) | Potency (TAB109) | Potency (TAB113) | Potency (TAB165) | Potency (W2) | outcome (CRL-7250 [1]) | max response (HEK293) -23.9% | outcome (HaCat [2]) | max response (KB-3-1) 4.4% | outcome (NIH3T3) | outcome (CRL-7250 [3]) | outcome (HACAT [4]) | Potency (MCC-13) | Potency (MCC-26) | Potency (MKL-1) | Potency (MKL-2)

CCN(CC)C(=O)N[C@@H]1C=C2c3cccc4[nH]cc(c34)C[C@@H]2N(C)C1
inactive: outcome (CRL-7250 [1]) | max response (HEK293) -11.8% | max response (HaCat [2]) -0.0252% | max response (KB-3-1) -10.6% | outcome (NIH3T3) | outcome (CRL-7250 [3]) | Potency (MCC-13) | Potency (MKL-1) | Potency (MKL-2)
